According to the supplement of paper PMC3334620:
Whole data set: some 33,000 sequences, median “E-score (-0.5 to 0.5)” near -0.01, cut for the highest 2% near 0.26. Shown is part of a subset that was picked to be rich in the highest values.

molecular target: Ste12 (UniProt P13574); assay: PBM E-score (8-mer binding enrichment) (E-score (-0.5 to 0.5)); higher = stronger / more preferred TF binding; settings: protein concentration: 200 nM; construct: GST-DNA-binding domain
In short: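 Full-length yeast transcription factors or their DNA-binding domains, GST-tagged and expressed with PURExpress, were applied at about 100-200 nM to universal all-10-mer Agilent arrays. These arrays had been made double-stranded by primer extension on fresh or once-stripped slides. Detection used fluorescent anti-GST, normalisation used masliner, and E-scores for ungapped eight-base words pooled with reverse complements came from the Universal PBM Analysis Suite.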

Sequence of UniProt P13574 (P13574 whole entry, the tested form may be a part): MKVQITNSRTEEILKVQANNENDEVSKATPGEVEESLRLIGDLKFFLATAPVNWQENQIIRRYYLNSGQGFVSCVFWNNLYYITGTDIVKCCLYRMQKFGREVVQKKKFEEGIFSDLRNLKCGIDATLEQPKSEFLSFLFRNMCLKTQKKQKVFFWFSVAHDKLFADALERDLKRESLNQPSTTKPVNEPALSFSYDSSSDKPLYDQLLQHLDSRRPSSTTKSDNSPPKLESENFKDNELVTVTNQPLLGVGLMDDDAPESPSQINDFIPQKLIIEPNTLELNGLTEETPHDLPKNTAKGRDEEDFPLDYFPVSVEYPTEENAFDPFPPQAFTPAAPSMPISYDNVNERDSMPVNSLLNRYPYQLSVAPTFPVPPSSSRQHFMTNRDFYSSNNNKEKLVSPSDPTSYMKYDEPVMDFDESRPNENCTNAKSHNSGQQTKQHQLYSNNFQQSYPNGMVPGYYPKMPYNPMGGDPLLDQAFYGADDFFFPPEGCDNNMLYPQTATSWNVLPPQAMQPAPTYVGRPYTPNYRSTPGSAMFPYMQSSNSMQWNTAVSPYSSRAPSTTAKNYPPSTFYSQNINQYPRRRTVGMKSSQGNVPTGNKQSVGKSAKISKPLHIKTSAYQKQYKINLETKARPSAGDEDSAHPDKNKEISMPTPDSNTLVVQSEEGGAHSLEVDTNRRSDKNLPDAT

Going from ACTTTTAA to ACTTAGAT, the “PBM E-score” value falls from 0.164 to -0.0771.

Compared with ATGGGAAT, ACCATACG is higher in “PBM E-score” value: -0.202 for the first, -0.0611 for the second.

First: CGCGCTAC
Second: ACTGGGCC
The “PBM E-score” value of the first is higher: 0.00148 for the first, -0.244 for the second.

Going from AGCTAGAA to GAACCGGA, the “PBM E-score” value falls from -0.0198 to -0.0365.

Compared with GAGCGAGC, GTCGCTGA is higher in “PBM E-score” value: -0.00859 for the first, 0.0069 for the second.

First: TAACGATA
Second: AAACGATA
The “PBM E-score” value of the first is lower: 0.138 for the first, 0.279 for the second.

Compared with CAACGATA, AGAACTGG is lower in “PBM E-score” value: 0.0594 for the first, -0.0181 for the second.

First: ATAGGATG
Second: AAATATAC
The “PBM E-score” value of the first is lower: 0.149 for the first, 0.225 for the second.

Compared with AAAAATAT, AAATAGAT is lower in “PBM E-score” value: 0.339 for the first, 0.275 for the second.

Compared with AAATATAT, AAAAATCA is lower in “PBM E-score” value: 0.273 for the first, 0.254 for the second.

Going from AAAAATAC to AAATAGAG, the “PBM E-score” value falls from 0.25 to 0.0914.

Compared with AAATAGAC, AAAAATCC is higher in “PBM E-score” value: -0.0352 for the first, 0.178 for the second.

Going from AAAAATCT to AAAAATAG, the “PBM E-score” value falls from 0.318 to 0.24.

Compared with AAATATAA, CTCGTTTA is lower in “PBM E-score” value: 0.224 for the first, 0.0722 for the second.

First: CCAACCGA
Second: AACAGCCA
The “PBM E-score” value of the first is higher: 0.0461 for the first, -0.019 for the second.

First: AGCGCAAG
Second: CACGGCAC
The “PBM E-score” value of the first is higher: -0.0674 for the first, -0.113 for the second.

First: ACAAGCGG
Second: TACCTACA
The “PBM E-score” value of the first is higher: 0.106 for the first, -0.0205 for the second.

Compared with AACTATGT, GGTTGAGA is lower in “PBM E-score” value: -0.0705 for the first, -0.103 for the second.

Going from GGTTGAAC to TGTTGTAA, the “PBM E-score” value rises from -0.0192 to 0.28.

Compared with CGTTGAAA, GGTTGAAA is higher in “PBM E-score” value: 0.185 for the first, 0.292 for the second.

Going from AGTTGTAA to AGTTGAAA, the “PBM E-score” value rises from 0.068 to 0.19.

Compared with GGTTGTAA, TGTTGAAA is higher in “PBM E-score” value: 0.0372 for the first, 0.311 for the second.

Compared with CCCCGTAC, AGTCTGCA is lower in “PBM E-score” value: -0.0713 for the first, -0.122 for the second.

First: CGCGTACC
Second: CCGCCTTA
The “PBM E-score” value of the first is lower: -0.113 for the first, 0.0555 for the second.

Compared with AAGGTTCT, CCCGAACA is higher in “PBM E-score” value: 0.0379 for the first, 0.128 for the second.

Compared with CGAAGCCC, AATACAAA is higher in “PBM E-score” value: -0.192 for the first, 0.265 for the second.

Compared with TATACAAA, AATACAAC is higher in “PBM E-score” value: 0.127 for the first, 0.157 for the second.

Going from AATACAAG to AATACAAT, the “PBM E-score” value falls from 0.302 to 0.0948.

Compared with GATACAAA, GGCAGCCC is lower in “PBM E-score” value: 0.134 for the first, -0.142 for the second.

First: GACTACAA
Second: GGAATCCC
The “PBM E-score” value of the first is lower: -0.102 for the first, 0.0198 for the second.

First: GACCATGC
Second: AACTCAAG
The “PBM E-score” value of the first is lower: -0.139 for the first, -0.00801 for the second.

Going from ATCTCAAA to CACTCAAA, the “PBM E-score” value falls from 0.27 to 0.0429.

First: AACTCAAA
Second: GTCTCAAA
The “PBM E-score” value of the first is higher: 0.266 for the first, 0.218 for the second.

Compared with TTCTCAAA, ATCTCAAG is lower in “PBM E-score” value: 0.291 for the first, 0.0665 for the second.

First: ATCTCAAT
Second: CTCTCAAA
The “PBM E-score” value of the first is higher: 0.0795 for the first, 0.0271 for the second.

First: ATGCCGTA
Second: CTGGTCGA
The “PBM E-score” value of the first is higher: -0.0947 for the first, -0.196 for the second.

Compared with ATGGATTC, ACCGTGAT is lower in “PBM E-score” value: 0.186 for the first, 0.0763 for the second.

Compared with TGATTACA, ACAACCAA is higher in “PBM E-score” value: -0.00637 for the first, 0.0252 for the second.

Compared with CGATCTCC, ATCAACTG is lower in “PBM E-score” value: -0.108 for the first, -0.112 for the second.

Going from AATTAAAC to TATTAACA, the “PBM E-score” value falls from 0.241 to 0.164.

First: AATTAAAA
Second: CATTAAAA
The “PBM E-score” value of the first is higher: 0.308 for the first, 0.27 for the second.

Going from CATTAAAG to AATTAAAG, the “PBM E-score” value rises from 0.034 to 0.103.

Compared with CATTAAAC, GATTAAAA is higher in “PBM E-score” value: 0.191 for the first, 0.234 for the second.

Compared with TATTAAAA, TAAGGCAA is lower in “PBM E-score” value: 0.341 for the first, 0.0326 for the second.

Going from CTACCCTC to GCCCTCCC, the “PBM E-score” value rises from -0.0776 to 0.115.

Compared with TGCTCACA, CCTTGTGC is higher in “PBM E-score” value: -0.148 for the first, -0.0236 for the second.

Going from CACCATAA to ATACTAGG, the “PBM E-score” value falls from 0.136 to 0.119.

Going from GGTCCTGA to AGCGCTAC, the “PBM E-score” value rises from -0.163 to -0.0647.

Going from CCGCAGGA to GTTACAAC, the “PBM E-score” value rises from -0.0635 to 0.289.

Going from ATTACAAA to ATTACAAC, the “PBM E-score” value falls from 0.165 to -0.0498.

Compared with CTTACAAC, TCTACAAA is higher in “PBM E-score” value: 0.0334 for the first, 0.138 for the second.

Compared with TTTACAAA, GTTACAAA is higher in “PBM E-score” value: 0.294 for the first, 0.384 for the second.

Going from CTTACAAA to TGTACAAA, the “PBM E-score” value falls from 0.143 to 0.0309.

Compared with TACGTCGA, GGAGTAGA is lower in “PBM E-score” value: 0.0119 for the first, -0.0759 for the second.

Compared with AAGCTGGA, GCGACCCC is higher in “PBM E-score” value: -0.0676 for the first, 0.0725 for the second.

Going from GGATGCGA to AGTCCATC, the “PBM E-score” value falls from -0.201 to -0.306.

Compared with TAAATATA, GAAATACA is lower in “PBM E-score” value: 0.321 for the first, -0.00127 for the second.

Going from GAAATATC to GAAATATA, the “PBM E-score” value rises from 0.0344 to 0.284.

First: AAAATATA
Second: CAAATATA
The “PBM E-score” value of the first is higher: 0.241 for the first, 0.0746 for the second.

Going from GTCTCTGA to CCATCTCA, the “PBM E-score” value rises from -0.168 to -0.0464.

Compared with CGGCCCCG, CACCATGA is higher in “PBM E-score” value: 0.0097 for the first, 0.0412 for the second.

Compared with CGCGATGC, CGTCCTAC is higher in “PBM E-score” value: -0.182 for the first, -0.0953 for the second.

First: TCAGTGCA
Second: CTAGGGCA
The “PBM E-score” value of the first is higher: 0.0371 for the first, -0.159 for the second.

First: GATGATGC
Second: GTTGCGAA
The “PBM E-score” value of the first is lower: -0.125 for the first, 0.093 for the second.

Compared with CGCAAGGC, AGTGAAAC is higher in “PBM E-score” value: 0.049 for the first, 0.394 for the second.

Compared with AGTGAAAG, GGTGAAAC is higher in “PBM E-score” value: 0.126 for the first, 0.463 for the second.

First: CGTGAAAA
Second: AGTGAAAT
The “PBM E-score” value of the first is higher: 0.22 for the first, 0.0994 for the second.

Going from GGTGAACC to GGTGAAAA, the “PBM E-score” value rises from -0.00551 to 0.0914.

Going from CGTGAAAG to CGTGAAAC, the “PBM E-score” value rises from 0.0979 to 0.364.

Going from CCTCGTTA to CGGTAACG, the “PBM E-score” value falls from 0.049 to -0.141.

First: GCCTAAAC
Second: CACAGGTA
The “PBM E-score” value of the first is lower: -0.125 for the first, 0.0125 for the second.

Going from ACCGTCTG to CCCAGGGC, the “PBM E-score” value falls from -0.00201 to -0.256.

First: TAGATGAA
Second: ACGATGAC
The “PBM E-score” value of the first is higher: 0.279 for the first, -0.173 for the second.

Compared with CGGATGAA, GAGATGAA is lower in “PBM E-score” value: 0.268 for the first, 0.156 for the second.

Going from CGGATGAG to AAGATGAA, the “PBM E-score” value rises from -0.11 to 0.18.

First: ACGATGAA
Second: GCGATGAA
The “PBM E-score” value of the first is higher: 0.274 for the first, 0.116 for the second.

Compared with AGGATGAA, CATACCAA is lower in “PBM E-score” value: 0.128 for the first, -0.0054 for the second.

First: AACTCTCC
Second: AGCGAGAT
The “PBM E-score” value of the first is lower: -0.129 for the first, 0.119 for the second.

Compared with CCGAATTC, TGACCTCA is lower in “PBM E-score” value: -0.00494 for the first, -0.0719 for the second.

Going from ACAGAAGC to AGAAGACT, the “PBM E-score” value falls from -0.0242 to -0.22.

First: AAGTTTCG
Second: TAGTTTGA
The “PBM E-score” value of the first is higher: 0.175 for the first, 0.0916 for the second.

First: TAGTTTAA
Second: CAGTTTCA
The “PBM E-score” value of the first is lower: 0.171 for the first, 0.374 for the second.

Going from AAGTTTCA to AAGTTTTA, the “PBM E-score” value falls from 0.437 to 0.287.

First: AAGTTTTG
Second: CAGTTTCG
The “PBM E-score” value of the first is lower: 0.116 for the first, 0.181 for the second.

First: AAGTTTTC
Second: TAGTTTCA
The “PBM E-score” value of the first is lower: 0.0212 for the first, 0.36 for the second.

Compared with AAGTTTCC, CAGTTTCC is lower in “PBM E-score” value: 0.11 for the first, 0.0749 for the second.
